# Screening results (PubChem)
# MBNL1 CUG block – MBNL1-poly(CUG) RNA binding inhibition; Q9NR56; TR-FRET MBNL1-His/biotin-(CUG)12 binding, 665/545 ratio; Potency, µM (top dose mostly 57.5 µM), for the others: at the top dose activity change, negative = inhibition, most hits filed as inhibitors; 280,000 compounds, 0.036% hits; AID 2675; active means well fitted inhibition curve with a large enough effect in the signal ratio, with a control signal flat, not every such curve was filed as active; inconclusive means small, poorly fitted or top-dose-only effect, or effect the other way, or a change in a side signal; inactive means no such curve, though single readings can be large or run the other way; the % refers to the signal ratio; further: potency means the concentration at half of the fitted maximal effect; on the % scale 0 is the no-effect control and ±100 the full control effect
#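 His-tagged MBNL1 binding to biotinylated (CUG)12 RNA was measured by TR-FRET using terbium anti-His antibody (0.055 ng/ul final) and streptavidin-XL665 (5 nM final). Compounds were titrated 92 nM to 58 uM; 60 min at room temperature.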
# CBFb-RUNX1 inh – CBF-beta/RUNX1 interaction disruption. Q01196+Q13951. AlphaScreen CBFb-His/RUNX1-biotin binding, biochemical. Potency, µM (top dose mostly 59.8 µM), inactives show top-dose activity, negative = inhibition, usual class: inhibitors. 230,000 tested, under 10 active. AID 1477; further: % of control where 0% means no effect
# Target sequence (Q01196 whole entry, looked up): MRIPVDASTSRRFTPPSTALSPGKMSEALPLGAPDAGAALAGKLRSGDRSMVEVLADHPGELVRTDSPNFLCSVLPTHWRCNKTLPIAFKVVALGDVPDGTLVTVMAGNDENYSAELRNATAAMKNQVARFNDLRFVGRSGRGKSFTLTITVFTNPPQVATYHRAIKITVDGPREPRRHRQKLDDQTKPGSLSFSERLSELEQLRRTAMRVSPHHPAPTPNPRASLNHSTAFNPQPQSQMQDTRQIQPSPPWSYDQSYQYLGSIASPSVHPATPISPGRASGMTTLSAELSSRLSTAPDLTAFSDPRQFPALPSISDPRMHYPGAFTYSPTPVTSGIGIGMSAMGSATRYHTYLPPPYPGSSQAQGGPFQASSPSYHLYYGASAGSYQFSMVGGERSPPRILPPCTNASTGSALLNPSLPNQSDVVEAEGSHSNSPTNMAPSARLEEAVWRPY
# Target sequence (Q13951 whole entry, looked up): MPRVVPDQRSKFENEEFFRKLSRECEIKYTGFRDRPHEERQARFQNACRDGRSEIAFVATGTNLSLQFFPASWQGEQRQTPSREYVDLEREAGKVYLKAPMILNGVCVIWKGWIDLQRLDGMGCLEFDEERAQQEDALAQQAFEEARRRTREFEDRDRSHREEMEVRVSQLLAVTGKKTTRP
#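 Read-out: AlphaScreen. Format: His-CBF-beta with biotinylated RUNX1 (30 nM each) preincubated 20 min, compound 15 min, Ni-chelate plus streptavidin beads 90 min; room temperature throughout.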
# HTT ATP protect – cytoprotection in Huntington HTT-Q103 PC12 cell model; Potency, µM (highest dose often 56.4 µM), for inactives: cytoprotection (ATP increase), hits mostly activators; PC12 HTT-Q103 induced, cytoprotection, ATP luminescence, 40 h; AID 1471; 230,000 compounds, 0.14% hits; further: potency means the concentration at half of the fitted maximal effect; % of control where 0% means no effect; nearly all actives have a fitted effect of over 45% in size
#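 Compounds were screened for protection of PC12 cells against cell death after tebufenozide induction (100 nM final) of mutant Huntingtin exon 1 (Q103) fused to GFP.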
# NPSR antagonist – antagonists of human neuropeptide S receptor cAMP signaling; Q6W5P4; CHO-NPSR cells, cAMP TR-FRET, antagonist mode; Potency, µM (titrated, usually from 38.3 µM), inactives show at the top dose activity change, negative = inhibition, hits mostly inhibitors; 220,000 compounds, 1% hits; further: potency means the concentration at half of the fitted maximal effect; on the % scale 0 is the no-effect control and ±100 the full control effect; nearly all actives have a fitted effect of over 50% in size
# HTT aggregate – inhibitors of mutant huntingtin aggregate formation in PC12 cells. PC12 HttQ103-GFP aggregates, Acumen cytometry, 40 h. Potency, µM (series often up to 46.1 µM), for the others: at the top dose activity change, negative = inhibition, hits mostly inhibitors. 220,000 compounds, 1.1% hits; further: potency means the concentration at half of the fitted maximal effect; on the % scale 0 is the no-effect control and ±100 the full control effect; nearly all actives have a fitted effect of over 60% in size
#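 Read-out: GFP aggregate count by laser scanning cytometer (488 nm excitation, 500-530 nm emission, 1–25 µm objects >6 SD above background). Cells: PC12, inducible HTTex1-Q103-GFP, 100 nM tebufenozide; compounds titrated.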
# Lamin A splicing – modulators of lamin A splicing; HeLa LMNA splicing GFP/RFP minigene ratio, 48 h; Potency, µM (titrated, usually from 46.1 µM), for the others: at the highest dose ratio change, negative = inhibition, most hits filed as inhibitors; 200,000 compounds, 0.01% hits; AID 1487; active means well fitted inhibition curve with a large enough effect in the signal ratio, with a control signal flat, not every such curve was filed as active; inconclusive means small, poorly fitted or top-dose-only effect, or effect the other way, or a change in a side signal; the % refers to the signal ratio; further: potency means the concentration at half of the fitted maximal effect; on the % scale 0 is the no-effect control and ±100 the full control effect
#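 S3 HeLa cells stably expressing lamin A-EGFP splicing minigene plus DsRed2, 600 cells/well, 48 h compound exposure at 37C. Laser-scanning cytometry; analysed as GFP (500-530 nm)/RFP (575-640 nm) total intensity ratio; 0.5% DMSO vehicle.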
# An asterisk follows results filed as active; ? = inconclusive; . = no result shown; ! = a repeat was not active; [ ] = another dose, or the depositor's remark. The list is not random: actives were taken first. Their share in the collection is about 1.1%. Unless noted, the call rests on the fitted dose curve; in most records, active means well fitted curve in the direction sought with a large enough effect; inconclusive means small, poorly fitted or top-dose-only effect, or another doubt; inactive means no such curve, though single readings can be large; an effect the other way counts as inactive or inconclusive.
SMILES,MBNL1 CUG block,CBFb-RUNX1 inh,HTT ATP protect,NPSR antagonist,HTT aggregate,Lamin A splicing
CCSc1ccccc1C(=O)N1CCN(c2ccc([N+](=O)[O-])cc2)CC1,?,2%,8%[10 µM],-30%,13%[9.22 µM],?
Cn1c2c(c(=O)n(C)c1=O)[C@@]1(C(=O)Nc3ccccc31)C(C#N)=C(N)O2,-1%,-8%,3%[10 µM],-3%[46.1 µM],13µM*,-14%
C[C@H]1[C@H](C)CC[C@@]2(C(=O)O)CC[C@]3(C)C(=CC[C@@H]4[C@@]5(C)CC[C@H](O)C(C)(C)[C@@H]5CC[C@@]43C)[C@@H]12,.,.,6%,.,.,.
c1nc2sc3c(c2c2nnnn12)CCC3,12%,2%,15%,15%[46.1 µM],?,?
O=C1C(c2ccnc3ccccc23)=C(O)c2ccccc21,16%,11%,-79%[10 µM],1%[46.1 µM],-16%,-14%
COC(=O)c1scc(C#N)c1N/N=C(\C#N)S(=O)(=O)c1ccc(Cl)cc1,6%,-3%,4%[10 µM],10µM*,-20%[9.22 µM],.
COC1=C(Nc2ccc(OC)cc2)C(=O)c2ccccc2C1=O,?,0%,-15%[10 µM],-30%,13µM*,?
CNc1oc(-c2ccc(C)cc2)nc1P(=O)(c1ccccc1)c1ccccc1,-5%,-13%,-53%,13µM*,-21%,4%
CCN(CC)c1ccc(/C=N/NC(=O)Cc2cccs2)c(O)c1,10%,-4%,-89%[10 µM],-25%,25µM*,?
CN(C)c1nc(NC2CCC(NC(=O)c3ccc(F)c(F)c3)CC2)nc2ccccc12 (configuration not stated),.,-4%,.,.,.,.
COc1ccc(NC(=O)c2ccc(C#N)cc2)cc1NS(=O)(=O)c1ccc(F)cc1,.,-19%,1µM*,7%,24%,-9%
COC(=O)c1ccc2c(=O)n(CCc3ccc(S(N)(=O)=O)cc3)c(SCC(=O)C(C)(C)C)nc2c1,.,.,.,.,.,-10%[46 µM]
C=C1CCC2[C@](C)(CO)[C@H](O)CC[C@@]2(C)[C@@H]1C/C=C1/C(=O)OC[C@H]1O (some centres not stated),.,-3%,7.1µM*,.,.,.
COc1cc(C2c3cc4c(cc3C(OC3OC5COC(C)O[C@@H]5C(O)C3O)C3COC(=O)C23)OCO4)cc(OC)c1O (some centres not stated),.,4%,-155%,.,.,.
Cc1ccc(CSc2nc(=O)c3c(C)cc(C)nc3n2C2CC2)cc1,.,.,.,.,.,7%[46 µM]
C=CCN1c2ccccc2[C@]23C[C@@H](C(=O)OC)N(S(=O)(=O)c4ccc(C)cc4)C2=NC(C(=O)OC)=C(C(=O)OC)[C@H]13,.,4%[13.1 µM],4%[10 µM],.,.,9%[9.22 µM]
O=[N+]([O-])c1ccc(O)c(-c2nc(-c3ccccc3)c(-c3cccs3)[nH]2)c1,0%,-4%,-57%,?,7.9µM*,18%[0.0737 µM]
Cc1cccc2cc(CN(Cc3ccco3)C(c3nnnn3CCc3ccccc3)C(C)C)c(=O)[nH]c12 (configuration not stated),?,6%,-17%[10 µM],13µM*,1%[9.22 µM],?
Oc1cc(O)c2c(c1)O[C@H](c1ccc(O)c(O)c1)[C@@H](O)[C@@H]2c1c(O)cc(O)c2c1O[C@@H](c1ccc(O)c(O)c1)[C@H](O)C2,.,.,-4%[10 µM],.,.,.
O=C(/C(=C\c1ccccc1)c1nc2ccccc2[nH]1)c1ccc(Cl)cc1,-3%,-11%,-54%[10 µM],10µM*,?,?
Cc1ccc(S(=O)(=O)CC2CSc3nc4ccccc4n32)cc1 (configuration not stated),0%,1%,4µM*,25%[46.1 µM],7.1µM*,?
Cn1c(=S)[nH]c2c(c1=O)C(C)(C)Cc1ccccc1-2,.,-7%,-4%,6.3µM*,9%,.
N#CC1=C(SCC(=O)c2ccccc2)NC2=C(C(=O)CCC2)C1c1ccco1 (configuration not stated),?,3%,-111%,-40%[46.1 µM],11µM*,6%
NC1=C(O)C(=O)[C@H](c2c[nH]c3ccc(OCc4ccccc4)cc23)O1,.,.,-20%[10 µM],.,.,.
Cc1cc(C)c2ccc(N)nc2c1O,0%,-10%,16%[1.9 µM],-12%[46.1 µM],8.9µM*,?
SMILES,MBNL1 CUG block,CBFb-RUNX1 inh,HTT ATP protect,NPSR antagonist,HTT aggregate,Lamin A splicing
Cc1ccc(Sc2c(O)c3ccccc3n(C)c2=O)cc1,12%[11.5 µM],1%,.,-23%,0%,-9%
CC(C)c1onc(C(=O)NC(C)c2ccccc2)c1[N+](=O)[O-] (configuration not stated),25%,-8%,-41%,13%,4.5µM*,.
O=C1c2ccccc2-c2onc3ccc(N4CCCC4)c1c23,.,.,-77%,13µM*,-5%,.
COc1ccc(CCNC(=O)c2cc(-c3cccs3)on2)cc1OC,14%,-2%,3.5µM*,-5%[46.1 µM],31%,19%
CC(C)OC(=O)[C@@H]1CC[C@H](C)[C@@H](CCCC=O)O1,.,-9%,.,.,.,.
COc1cc(/C=C(/C(=O)c2cccs2)c2nc3ccccc3[nH]2)ccc1O,-9%,-4%,-2%,10µM*,?,?
Cc1ccccc1-c1cc(C(=O)Nc2sc(C)c(C)c2C(N)=O)c2ccccc2n1,3%,-3%,-55%,-21%[46.1 µM],?,-4%
COc1ccc(NC(=O)N2CCc3c(sc4c3CCCC4)C2c2ccc(F)cc2)cc1 (configuration not stated),.,.,.,.,.,-12%[46 µM]
